# This is a sample that favours compounds with a hit; in the whole collection about 11% have one here.
# JMJD2A Tudor = JMJD2A Tudor domain (human) inhibition; O75164; AlphaScreen JMJD2A-Tudor / H3K4me3 peptide binding; Potency, µM (highest dose often 114 µM), without a hit: at the highest dose activity change, negative = inhibition, actives largely listed as inhibitors; hit rate 4.4% among 390,000; further: on the % scale 0 is the no-effect control and ±100 the full control effect; nearly all actives have a fitted effect of over 50% in size
# VDR inhibitor = blocks the human vitamin D receptor. Potency, µM, for the others: max response, negative = inhibition, hits mostly inhibitors. VDR-SRC2-3 peptide fluorescence polarization, 2 h. P11473. AID 504847. hit rate 0.93% among 400,000; further: on the % scale 0 is the no-effect control and ±100 the full control effect
#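 After 23 nl compound addition and a short centrifugation, plates sat for 2 hours at ambient temperature; polarization of fluorescence then indicated loss of VDR binding to peptide SRC2-3.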
# G9a block = G9a (human) methyltransferase inhibition. Q96KQ7. G9a H3K9 monomethylation, AlphaScreen, 2 h. Potency, µM (series often up to 102 µM), inactives show at the highest dose activity, negative = inhibition, most hits filed as inhibitors. hit rate 8.8% among 350,000. AID 504332; further: on the % scale 0 is the no-effect control and ±100 the full control effect; nearly all actives have a fitted effect of over 75% in size
#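 G9a (20 nM) preincubated 15 min RT with compounds, then 500 nM biotinylated H3K9 peptide and 20 uM SAM added; 2 h RT reaction. Monomethyl-H3K9 product detected by AlphaScreen with anti-H3K9me1 antibody, streptavidin donor and anti-rabbit IgG acceptor beads.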
# PLK1 PBD inh = PLK1 (human) polo-box domain binding inhibition; Potency, µM, without a hit: max response, negative = inhibition, usual class: inhibitors; Plk1 PBD binding of FITC phosphopeptide, fluorescence polarization; P53350; hit rate 2.8% among 360,000; further: series mostly up to about 57 µM; on the % scale 0 is the no-effect control and ±100 the full control effect; nearly all actives have a fitted effect of over 65% in size
# BAZ2B block = inhibitors of human BAZ2B bromodomain; Q9UIF8; hit rate 4.4% among 360,000; AlphaScreen BAZ2B-H3K14Ac peptide displacement; Potency, µM (series often up to 114 µM), without a hit: at the top dose activity change, negative = inhibition, actives largely listed as inhibitors; further: on the % scale 0 is the no-effect control and ±100 the full control effect; nearly all actives have a fitted effect of over 60% in size
#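 BAZ2B (50 nM) with biotin-H3(5-23)K14Ac peptide (50 nM) in PBS pH 7.4, 0.01% Tween-20, preformed 30 min, then compound 30 min at room temperature; top concentration 110uM. AlphaScreen streptavidin donor/nickel chelate acceptor beads (10 ug/mL final), 20 min dark, signal read.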
# HP1b binding inh = inhibitors of HP1-beta chromodomain binding to methylated histone tails. hit rate 0.56% among 390,000. AlphaScreen HP1-beta / biotin-H3K9me3 peptide binding. Potency, µM (series often up to 114 µM), inactives show top-dose activity change, negative = inhibition, hits mostly inhibitors. AID 540317. P83916; further: nearly all actives have a fitted effect of over 70% in size
#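 Compound inhibition of the preformed complex between 50 nM HP1-beta and 50 nM biotinylated H3K9me3 peptide was read by AlphaScreen. Buffer was PBS pH 7.4 with 0.01% Tween-20. Incubations ran 30 min at room temperature, with 10 ug/mL donor/acceptor beads.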
# Active calls of the source: *; ? = inconclusive; . = not tested or not shown; ! = repeats disagree; [ ] = another dose, or the depositor's remark. The call rests on the fitted dose curve; in most records, active means well fitted curve in the direction sought with a large enough effect; inconclusive means small, poorly fitted or top-dose-only effect, or another doubt; inactive means no such curve, though single readings can be large; an effect the other way counts as inactive or inconclusive. Potency means the concentration at half of the fitted maximal effect.
SMILES,JMJD2A Tudor,VDR inhibitor,G9a block,PLK1 PBD inh,BAZ2B block,HP1b binding inh
CCCNC(=O)C1(C)CCCN(C(=O)c2c(F)ccc(C)c2F)C1 (stereo not drawn),.,.,.,-7%,.,.
Cc1cc(C)n(C(=O)c2cccc([N+](=O)[O-])c2)n1,1%,-17%,10%,4%,-8%,28%
COc1ccc(C(=S)N2CCN(S(=O)(=O)c3ccccc3)CC2)cc1,24%,-13%,13%,6%,-23%,58%
O=C(/C=C/c1ccc(F)cc1)NCCc1ccc2c(c1)OCCO2,-3%,-1%,89µM*,-3%,5%,36%
N=c1nc(-c2ccccc2)n(-c2ccccc2)s1,5.6µM*,13µM*,.,.,.,?
O=C1/C(=C/C=C/c2ccco2)SC(=S)N1NS(=O)(=O)c1ccccc1,3.5µM*,-19%,3.2µM*,11µM*,7.1µM*,10µM*
Cc1cccc(N2CCN(C(=O)C3CCN(S(=O)(=O)c4c(C)noc4C)CC3)CC2)c1C,-16%,-16%,-29%[59 µM],-2%,-6%,21%
O=C(COC(=O)CSc1ccc(F)cc1)NCc1ccco1,-26%,-21%,-3%[59 µM],-19%,4%,45%
O=C1C=CC(=Nc2cccc3c2C(=O)c2ccccc2-3)O1,-17%,?,.,-26%,.,33%[57 µM]
COc1cc(OC)cc(C(=O)N2CCN(C(=O)c3cccnc3)CC2)c1,5%,-9%,10%,3%,?,45%
COc1cnc(-c2ccccn2)nc1Oc1ccc(Cl)cc1,-31%,12%,.,-11%,32µM*,13%
O=C(O)c1n[nH]c2c1CCCCC2,?,-3%,10µM*,3%,50µM*,3%
CCNC(=S)NNC(=O)c1ccc(OC)cc1,-3%,-6%,6%,-5%,-15%,77%
O=C(Nc1ccc(N2CCOCC2)c(Cl)c1)c1ncn[nH]1,56µM*,-23%,-11%[59 µM],-3%,18µM*,28%
O=C(CN(CCc1ccccc1)S(=O)(=O)c1ccccc1)NCc1ccc(Cl)cc1,-9%,1%,5%[59 µM],.,5%,59%
CCN1C(=O)/C(=C\c2ccc(-c3ccc([N+](=O)[O-])cc3OC)o2)SC1=Nc1cccc(C(=O)O)c1,56µM*,?,11µM*,21µM*,50µM*,28µM*
C=CCn1c(SCC(=O)c2ccc(Cl)cc2)nnc1-c1ccc2c(c1)OCO2,0%,-18%,?,-1%,?,22%
CCc1ccc(NC(=O)CCn2cnc3ccccc3c2=O)cc1,79µM*,3%,-30%[59 µM],.,-28%,-9%[57 µM]
COc1ccccc1CCNC(=O)C(=O)c1cn(CC(=O)N2CCOCC2)c2ccccc12,-25%,?,.,24µM*,-28%,-1%
CN(C(=O)c1ccc2c(=O)n3c(nc2c1)CCCCC3)c1ccccc1F,-10%,4%,15%,-14%,1%,22%
COC(=O)C1C(O)=C(C(C)=Nc2cccc3ccccc23)C(=O)CC1(C)C (stereo not drawn),79µM*,-9%,-64%,-13%,-32%,-5%
CCN(CC)c1ccc(/C=C2\C(=O)N(c3nnc(C)c(=O)[nH]3)N=C2C)cc1,20µM*,16µM*,50µM*,?,8.9µM*,-2%
O=C1C=CC(=C(c2ccc(O)cc2)c2ccc(O)cc2)C=C1,-15%,50µM*,22%[2.33 µM],5%,?,-13%
Cc1cc(CNc2ncnc3ccc(-c4ccc5c(c4)OCO5)cc23)c(C)o1,-33%,.,.,.,.,.
O=C(Cn1nnc2ccccc2c1=O)N[C@H](C(=O)O)c1ccccc1,-18%[11.4 µM],-19%,.,30µM*,1%,10%
CCOc1ccc(CC(=O)NC2CC(C)(C)N(C)C(C)(C)C2)cc1OCC,0%,-17%,-15%[12.7 µM],-6%,16%,43%
